Common to all, as to test: DAPPL (digital affinity profiling via proximity ligation, sequencing); 10 mM Tris-HCl pH 7.5, 50 mM NaCl, 1 mM DTT, 4% glycerol, room temperature, 30 min; GST-TFs on glutathione beads, 16-mer random dsDNA library, 0.1% formaldehyde crosslink after washing; high values mean tight binding
For one experiment, the target named is T1, FEV (Homo sapiens, UniProt Q99581 1-238).
T1 sequence: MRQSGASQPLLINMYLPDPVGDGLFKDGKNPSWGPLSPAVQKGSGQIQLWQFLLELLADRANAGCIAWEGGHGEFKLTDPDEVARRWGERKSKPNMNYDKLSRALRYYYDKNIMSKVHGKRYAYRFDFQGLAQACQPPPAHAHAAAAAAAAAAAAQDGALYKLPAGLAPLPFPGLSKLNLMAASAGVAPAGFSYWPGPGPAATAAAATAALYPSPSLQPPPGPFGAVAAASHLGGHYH
The conditions noted are these: protein: recombinant; tags: N-terminal GST; dsDNA, one strand shown. The procedure, abridged:
(§1)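 A tag-only sample was pooled with DNA-barcoded human transcription factors that had been expressed in yeast as GST fusions and captured on glutathione beads. The pools were incubated for 30 min at room temperature with 200 nmole of a random double-stranded 16-mer DNA library in Tris/NaCl/DTT/glycerol buffer, then washed, crosslinked with 0.1% formaldehyde, proximity-ligated (BsaI/T4 ligase, 1 h, 37 °C), PCR-amplified and sequenced on an Illumina NextSeq500. Binding signal is each hexamer's read frequency for a factor divided by its frequency for the tag-only sample.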

For a further experiment, the target named is ETV5 (Homo sapiens, UniProt P41161 1-510). The settings on record: protein: recombinant; tags: N-terminal GST; dsDNA, one strand shown. The procedure, abridged:
as §1

The target of the next experiment is HSF1 (Homo sapiens, UniProt Q00613 1-529). The settings on record: protein: recombinant; tags: N-terminal GST; chain copies: 3; dsDNA, one strand shown. The procedure, abridged: as §1
The target of a further experiment is T2, SPIC (Homo sapiens, UniProt Q8N5J4 1-248).
T2 sequence: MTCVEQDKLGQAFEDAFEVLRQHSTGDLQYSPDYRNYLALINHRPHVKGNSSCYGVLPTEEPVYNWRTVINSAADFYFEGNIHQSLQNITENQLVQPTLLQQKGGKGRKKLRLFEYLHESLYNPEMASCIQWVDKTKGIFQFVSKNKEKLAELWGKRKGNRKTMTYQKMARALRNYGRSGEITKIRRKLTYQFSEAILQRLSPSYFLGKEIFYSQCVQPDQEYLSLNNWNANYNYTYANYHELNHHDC
The settings on record: protein: recombinant; tags: N-terminal GST; dsDNA, one strand shown. The procedure, abridged:
as §1

The target in another experiment is ELF4 (Homo sapiens, UniProt Q99607 1-663). The settings on record: protein: recombinant; tags: N-terminal GST; dsDNA, one strand shown. The procedure, abridged:
as §1

For a further experiment, the target named is T3, ELK4 (Homo sapiens, UniProt P28324-2 1-405).
T3 sequence: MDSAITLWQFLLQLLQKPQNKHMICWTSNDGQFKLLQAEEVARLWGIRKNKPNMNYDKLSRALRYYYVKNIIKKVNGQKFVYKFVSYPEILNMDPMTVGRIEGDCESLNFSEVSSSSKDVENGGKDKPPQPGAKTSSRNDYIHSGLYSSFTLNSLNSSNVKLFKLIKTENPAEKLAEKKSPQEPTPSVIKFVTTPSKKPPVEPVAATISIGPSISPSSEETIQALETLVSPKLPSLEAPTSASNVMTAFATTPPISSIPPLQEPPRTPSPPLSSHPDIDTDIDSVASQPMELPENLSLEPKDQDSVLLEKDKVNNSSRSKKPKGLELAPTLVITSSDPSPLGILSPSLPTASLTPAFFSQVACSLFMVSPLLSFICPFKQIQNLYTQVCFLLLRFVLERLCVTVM
The settings on record: protein: recombinant; tags: N-terminal GST; dsDNA, one strand shown. The procedure, abridged:
as §1

The target of a further experiment is T4, ETV2 (Homo sapiens, UniProt O00321 1-342).
T4 sequence: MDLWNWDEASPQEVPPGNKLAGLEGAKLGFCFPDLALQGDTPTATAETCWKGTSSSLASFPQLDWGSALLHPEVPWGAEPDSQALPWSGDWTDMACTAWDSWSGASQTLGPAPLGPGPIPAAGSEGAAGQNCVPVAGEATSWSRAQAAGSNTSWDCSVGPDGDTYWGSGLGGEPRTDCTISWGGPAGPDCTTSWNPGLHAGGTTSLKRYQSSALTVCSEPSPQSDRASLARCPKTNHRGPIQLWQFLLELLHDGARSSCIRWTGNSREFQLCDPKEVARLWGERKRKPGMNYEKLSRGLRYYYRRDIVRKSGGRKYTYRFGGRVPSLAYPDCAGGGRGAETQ
The settings on record: protein: recombinant; tags: N-terminal GST; dsDNA, one strand shown. The procedure, abridged:
as §1

For a further experiment, the target named is T5, ELF3 (Homo sapiens, UniProt P78545 1-371).
T5 sequence: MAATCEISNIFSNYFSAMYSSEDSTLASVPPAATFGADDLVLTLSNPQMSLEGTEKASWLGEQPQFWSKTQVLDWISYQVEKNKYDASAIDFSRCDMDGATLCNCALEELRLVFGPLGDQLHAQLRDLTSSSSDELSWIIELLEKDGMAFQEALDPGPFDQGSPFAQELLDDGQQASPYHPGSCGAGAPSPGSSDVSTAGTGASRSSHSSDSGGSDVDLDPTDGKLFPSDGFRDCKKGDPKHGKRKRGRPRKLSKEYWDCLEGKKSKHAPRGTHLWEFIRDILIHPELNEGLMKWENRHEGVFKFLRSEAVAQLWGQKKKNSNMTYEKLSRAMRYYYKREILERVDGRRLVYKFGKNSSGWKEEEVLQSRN
The settings on record: protein: recombinant; tags: N-terminal GST; dsDNA, one strand shown. The procedure, abridged: as §1

For the next experiment, the target named is CRX (Homo sapiens, UniProt O43186 1-299). The settings on record: protein: recombinant; tags: N-terminal GST; dsDNA, one strand shown. The procedure, abridged: as §1
The next experiment concerns the target ETV1 (Homo sapiens, UniProt P50549 1-477). The settings on record: protein: recombinant; tags: N-terminal GST; dsDNA, one strand shown. The procedure, abridged:
as §1

ETV5, sequence (P41161 whole entry): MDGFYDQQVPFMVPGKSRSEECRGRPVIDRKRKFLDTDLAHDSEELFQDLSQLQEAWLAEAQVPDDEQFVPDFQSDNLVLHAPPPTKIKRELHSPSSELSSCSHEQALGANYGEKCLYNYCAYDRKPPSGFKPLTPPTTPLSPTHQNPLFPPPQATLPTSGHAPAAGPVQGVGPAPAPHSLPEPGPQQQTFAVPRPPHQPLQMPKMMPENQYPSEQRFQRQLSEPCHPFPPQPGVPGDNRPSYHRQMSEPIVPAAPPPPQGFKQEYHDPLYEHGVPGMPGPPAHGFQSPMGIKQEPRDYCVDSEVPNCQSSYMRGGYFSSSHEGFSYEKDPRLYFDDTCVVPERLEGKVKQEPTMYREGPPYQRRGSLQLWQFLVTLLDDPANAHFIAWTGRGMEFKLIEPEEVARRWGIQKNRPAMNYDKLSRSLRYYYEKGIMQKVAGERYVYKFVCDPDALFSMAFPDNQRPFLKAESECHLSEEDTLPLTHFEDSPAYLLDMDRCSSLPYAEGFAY
HSF1, sequence (Q00613 whole entry): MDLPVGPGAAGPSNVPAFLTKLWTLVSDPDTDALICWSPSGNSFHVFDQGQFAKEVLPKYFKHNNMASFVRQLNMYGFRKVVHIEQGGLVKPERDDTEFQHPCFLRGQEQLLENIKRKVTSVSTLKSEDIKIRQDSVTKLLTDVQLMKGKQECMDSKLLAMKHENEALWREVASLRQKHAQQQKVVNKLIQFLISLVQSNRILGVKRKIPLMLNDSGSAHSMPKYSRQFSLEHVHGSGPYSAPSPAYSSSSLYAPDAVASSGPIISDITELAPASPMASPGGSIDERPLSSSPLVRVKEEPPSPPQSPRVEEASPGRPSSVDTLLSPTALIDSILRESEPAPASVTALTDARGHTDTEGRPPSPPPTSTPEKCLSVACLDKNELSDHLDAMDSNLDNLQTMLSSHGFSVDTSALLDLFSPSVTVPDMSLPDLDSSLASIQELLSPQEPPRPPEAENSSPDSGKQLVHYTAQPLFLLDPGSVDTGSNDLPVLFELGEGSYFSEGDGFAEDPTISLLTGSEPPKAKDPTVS
ELF4, sequence (Q99607 whole entry): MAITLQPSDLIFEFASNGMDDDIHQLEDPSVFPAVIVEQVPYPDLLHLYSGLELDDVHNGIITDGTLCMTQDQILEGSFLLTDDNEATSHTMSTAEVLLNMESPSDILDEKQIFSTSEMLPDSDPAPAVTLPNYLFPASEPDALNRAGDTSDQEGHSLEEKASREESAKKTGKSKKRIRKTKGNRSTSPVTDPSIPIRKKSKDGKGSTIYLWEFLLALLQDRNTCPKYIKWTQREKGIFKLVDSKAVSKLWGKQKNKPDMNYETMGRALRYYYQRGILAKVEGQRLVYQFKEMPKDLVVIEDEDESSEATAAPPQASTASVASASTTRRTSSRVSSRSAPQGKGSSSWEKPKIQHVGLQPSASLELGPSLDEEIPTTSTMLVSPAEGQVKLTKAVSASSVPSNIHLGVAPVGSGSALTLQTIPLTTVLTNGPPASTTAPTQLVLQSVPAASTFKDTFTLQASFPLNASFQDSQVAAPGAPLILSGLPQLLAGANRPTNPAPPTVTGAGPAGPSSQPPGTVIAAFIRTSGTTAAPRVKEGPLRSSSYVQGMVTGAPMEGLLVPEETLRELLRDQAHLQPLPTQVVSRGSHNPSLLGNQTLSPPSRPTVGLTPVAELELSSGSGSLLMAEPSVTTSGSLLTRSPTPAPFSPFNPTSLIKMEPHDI
CRX, sequence (O43186 whole entry): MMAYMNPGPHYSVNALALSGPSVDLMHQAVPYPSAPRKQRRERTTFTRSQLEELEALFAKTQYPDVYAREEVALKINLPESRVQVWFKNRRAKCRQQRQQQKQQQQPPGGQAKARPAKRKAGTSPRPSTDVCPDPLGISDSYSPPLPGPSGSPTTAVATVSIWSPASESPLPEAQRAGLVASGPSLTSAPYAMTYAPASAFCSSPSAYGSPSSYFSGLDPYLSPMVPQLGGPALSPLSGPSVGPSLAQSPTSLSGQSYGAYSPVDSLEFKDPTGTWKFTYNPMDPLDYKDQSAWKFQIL
ETV1, sequence (P50549 whole entry): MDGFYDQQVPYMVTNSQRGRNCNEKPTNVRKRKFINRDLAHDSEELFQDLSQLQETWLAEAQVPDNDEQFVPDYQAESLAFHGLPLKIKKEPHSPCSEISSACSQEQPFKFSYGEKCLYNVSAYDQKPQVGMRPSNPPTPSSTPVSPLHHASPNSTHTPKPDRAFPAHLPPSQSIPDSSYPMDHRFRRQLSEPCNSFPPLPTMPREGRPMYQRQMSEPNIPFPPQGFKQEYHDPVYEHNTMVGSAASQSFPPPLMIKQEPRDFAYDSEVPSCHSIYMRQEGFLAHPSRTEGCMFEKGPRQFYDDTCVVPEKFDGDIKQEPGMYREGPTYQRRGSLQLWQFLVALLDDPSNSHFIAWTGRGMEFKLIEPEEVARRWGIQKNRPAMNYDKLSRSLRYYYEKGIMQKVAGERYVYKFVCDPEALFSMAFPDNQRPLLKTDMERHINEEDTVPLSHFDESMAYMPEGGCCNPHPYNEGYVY

On to CGATTG, for which the binding signal with FEV is 1.12 fold enrichment (6-mer frequency, TF over GST control); in the experiment with ETV5, 1.18 fold enrichment (6-mer frequency, TF over GST control); in the experiment with HSF1, 1.21 fold enrichment (6-mer frequency, TF over GST control); with SPIC, 1.08 fold enrichment (6-mer frequency, TF over GST control); with ELF4, 1.28 fold enrichment (6-mer frequency, TF over GST control); with ELK4 it was 1.34 fold enrichment (6-mer frequency, TF over GST control). Moreover, the binding signal with ETV2 is 1.08 fold enrichment (6-mer frequency, TF over GST control); in the experiment with ELF3, 1.14 fold enrichment (6-mer frequency, TF over GST control); in the experiment with CRX, 1.16 fold enrichment (6-mer frequency, TF over GST control); with ETV1, 1.16 fold enrichment (6-mer frequency, TF over GST control).
On to TGACCG, for which the binding signal with FEV is 1.66 fold enrichment (6-mer frequency, TF over GST control); in the experiment with ETV5 it was 1.33 fold enrichment (6-mer frequency, TF over GST control); in the experiment with HSF1, 1.17 fold enrichment (6-mer frequency, TF over GST control); with SPIC, 1.68 fold enrichment (6-mer frequency, TF over GST control); with ELF4, 1.47 fold enrichment (6-mer frequency, TF over GST control); in the experiment with ELK4, 1.4 fold enrichment (6-mer frequency, TF over GST control). In addition, the binding signal with ETV2 is 1.52 fold enrichment (6-mer frequency, TF over GST control); in the experiment with ELF3 it was 1.66 fold enrichment (6-mer frequency, TF over GST control); with CRX it was 1.1 fold enrichment (6-mer frequency, TF over GST control); with ETV1, 1.56 fold enrichment (6-mer frequency, TF over GST control).
Take ATCAAC: the binding signal was 1.13 fold enrichment (6-mer frequency, TF over GST control) in the experiment with FEV; 1.04 fold enrichment (6-mer frequency, TF over GST control) with ETV5; 1.02 fold enrichment (6-mer frequency, TF over GST control) in the experiment with HSF1; 1.03 fold enrichment (6-mer frequency, TF over GST control) in the experiment with SPIC; 1.09 fold enrichment (6-mer frequency, TF over GST control) with ELF4; 1.14 fold enrichment (6-mer frequency, TF over GST control) in the experiment with ELK4. Further, the binding signal with ETV2 is 1.18 fold enrichment (6-mer frequency, TF over GST control); with ELF3 it was 1.08 fold enrichment (6-mer frequency, TF over GST control); in the experiment with CRX, 1.25 fold enrichment (6-mer frequency, TF over GST control); with ETV1, 1.1 fold enrichment (6-mer frequency, TF over GST control).
For the sequence CTGTTC, the binding signal was 1.33 fold enrichment (6-mer frequency, TF over GST control) in the experiment with FEV; 1.39 fold enrichment (6-mer frequency, TF over GST control) with ETV5; 1.38 fold enrichment (6-mer frequency, TF over GST control) with HSF1; 1.44 fold enrichment (6-mer frequency, TF over GST control) with SPIC; 1.42 fold enrichment (6-mer frequency, TF over GST control) with ELF4; 1.19 fold enrichment (6-mer frequency, TF over GST control) in the experiment with ELK4. In addition, the binding signal is 1.38 fold enrichment (6-mer frequency, TF over GST control) with ETV2; 1.63 fold enrichment (6-mer frequency, TF over GST control) with ELF3; 1.07 fold enrichment (6-mer frequency, TF over GST control) with CRX; 1.46 fold enrichment (6-mer frequency, TF over GST control) with ETV1.
GCGACT: the binding signal in the experiment with FEV was 1.31 fold enrichment (6-mer frequency, TF over GST control); with ETV5, 1.28 fold enrichment (6-mer frequency, TF over GST control); with HSF1, 1.11 fold enrichment (6-mer frequency, TF over GST control); with SPIC it was 1.28 fold enrichment (6-mer frequency, TF over GST control); with ELF4 it was 1.13 fold enrichment (6-mer frequency, TF over GST control); with ELK4 it was 1.28 fold enrichment (6-mer frequency, TF over GST control). In addition, the binding signal is 1.55 fold enrichment (6-mer frequency, TF over GST control) with ETV2; 1.05 fold enrichment (6-mer frequency, TF over GST control) with ELF3; 1.14 fold enrichment (6-mer frequency, TF over GST control) with CRX; 1.22 fold enrichment (6-mer frequency, TF over GST control) with ETV1.
On to TAATCA, for which the binding signal with FEV is 1.13 fold enrichment (6-mer frequency, TF over GST control); with ETV5 it was 1.18 fold enrichment (6-mer frequency, TF over GST control); in the experiment with HSF1, 1.64 fold enrichment (6-mer frequency, TF over GST control); with SPIC, 1.26 fold enrichment (6-mer frequency, TF over GST control); with ELF4 it was 1.11 fold enrichment (6-mer frequency, TF over GST control); with ELK4 it was 1.32 fold enrichment (6-mer frequency, TF over GST control). The binding signal in the experiment with ETV2 was 1.27 fold enrichment (6-mer frequency, TF over GST control); with ELF3 it was 1.18 fold enrichment (6-mer frequency, TF over GST control); in the experiment with CRX, 2.51 fold enrichment (6-mer frequency, TF over GST control); with ETV1, 1.14 fold enrichment (6-mer frequency, TF over GST control).
For TGTATG, the binding signal was 1.21 fold enrichment (6-mer frequency, TF over GST control) with FEV; 1.28 fold enrichment (6-mer frequency, TF over GST control) in the experiment with ETV5; 1.06 fold enrichment (6-mer frequency, TF over GST control) in the experiment with HSF1; 1.09 fold enrichment (6-mer frequency, TF over GST control) with SPIC; 1.22 fold enrichment (6-mer frequency, TF over GST control) with ELF4; 1.34 fold enrichment (6-mer frequency, TF over GST control) in the experiment with ELK4. Moreover, the binding signal in the experiment with ETV2 was 1.18 fold enrichment (6-mer frequency, TF over GST control); with ELF3 it was 1.19 fold enrichment (6-mer frequency, TF over GST control); with CRX it was 1.04 fold enrichment (6-mer frequency, TF over GST control); in the experiment with ETV1 it was 1.27 fold enrichment (6-mer frequency, TF over GST control).

For the origin of these results see publication PMC7862700, “An all-to-all approach to the identification of sequence-specific readers for epigenetic DNA modifications on cytosine”.
